Source: PubChem BioAssay (several laboratories)
A selection: hits, their analogues and other compounds. The true share with any hit is near 2.5%.
sEH inhibitor: soluble epoxide hydrolase (human) inhibition. P34913. actives 0.34% (n = 91,000). recombinant human sEH enzymatic activity assay. AID 707. inhibition, % at 2 µM; in the data active = inhibition above about 80%
Target sequence (P34913 whole entry, looked up): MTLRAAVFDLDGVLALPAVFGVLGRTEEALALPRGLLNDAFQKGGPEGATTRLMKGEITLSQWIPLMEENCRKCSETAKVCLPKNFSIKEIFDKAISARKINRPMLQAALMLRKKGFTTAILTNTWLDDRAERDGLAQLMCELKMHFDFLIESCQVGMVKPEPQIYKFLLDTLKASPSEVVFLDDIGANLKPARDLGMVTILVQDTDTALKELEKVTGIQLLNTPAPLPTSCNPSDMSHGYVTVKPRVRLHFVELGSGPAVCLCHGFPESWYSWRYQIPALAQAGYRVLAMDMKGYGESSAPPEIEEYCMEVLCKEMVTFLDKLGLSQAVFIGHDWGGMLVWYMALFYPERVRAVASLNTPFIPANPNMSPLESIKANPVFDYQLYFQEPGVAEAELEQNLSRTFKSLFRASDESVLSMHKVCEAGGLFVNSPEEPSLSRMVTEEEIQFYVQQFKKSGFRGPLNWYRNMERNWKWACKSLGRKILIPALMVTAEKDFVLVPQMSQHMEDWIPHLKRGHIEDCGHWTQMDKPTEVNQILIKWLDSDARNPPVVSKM
sEH activator: activators of human soluble epoxide hydrolase | purified human sEH enzymatic activity, activator screen | AID 717 | activation, % at 2 µM | P34913 | actives 0.04% (n = 91,000); in the data active = activation above about 37%
sdo1 growth: sdo1-depleted yeast growth rescue | AID 817 | actives 0.21% (n = 140,000) | S. cerevisiae sdo1-depleted JHY4D growth rescue, OD600 30 h; hits give high values; pdr5 snq2 efflux-pump mutant strain | z-score at 10 µM;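 active = z-score above 3 at both the 24 hr and the 30 hr optical density reads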;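 also: z-score against mean and SD of all compound wells on the same plate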
MRP reversal: reverses drug resistance mediated by MRP; AID 602; differential viability (reversal), % at 10 µM; actives 0.04% (n = 85,000); H69AR cells + 2 uM doxorubicin, CellTiter-Glo, 72 h;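 active = viability drop by adding the cancer drug above about 55%, with treated viability meeting a 40% cutoff, limit read from the data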;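 also: viability without doxorubicin minus viability with 2 µM doxorubicin for each compound; larger differential means the compound sensitizes cells more to doxorubicin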
Measles CPE: protection of cells from measles virus | Measles virus-infected cells, CPE protection, absorbance | protection (pct of control), % at 4 µM | actives 1.5% (n = 140,000); in the data active = protection mostly above about 24%, no sharp cut-off; inactive = mostly below about 26%
MRP-1 activ: MRP-1 activation; H69AR cells + doxorubicin, viability rescue, CellTiter-Glo; viability increase, % at 10 µM; actives 0.61% (n = 140,000); AID 799;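 active = viability gain under doxorubicin at or above a set limit, the compound median plus 3 SD, cut at about 4.7% in these data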;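 also: MRP-1 overexpressing cells given doxorubicin 25 µM after compound pretreatment; 18-22 h compound pretreatment then 72 h with doxorubicin before readout; 0% = doxorubicin-only wells and 100% = vehicle-treated cells without doxorubicin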
Active calls of the source: *; x = no result given; [ ] = remark or other dose.

SMILES | sEH inhibitor | sEH activator | sdo1 growth | MRP reversal | Measles CPE | MRP-1 activ
COc1cccc(NC(=S)NCCN2CCOCC2)c1 | x | x | 0.91 | x | 6 | 1
C/C(=N/OCO/N=C(\C)c1ccccc1)c1ccccc1 | x | x | 0.49 | x | 19 | 3
O=C(Oc1ccc2ccccc2c1Cl)N1CCCCCC1 | x | x | -0.27 | x | 30* | 1
COc1ccc(-c2ccc(=O)n(Cc3cc(=O)n4ccccc4n3)n2)cc1 | -2 | 5 | 0.08 | 10 | 32* | -3
Cc1cc(NC(=O)CCN2C(=O)C3C4C=CC(C4)C3C2=O)c2ccccc2n1 (stereo not given) | x | x | -0.33 | 10 | 45* | -2
Cc1ccc(C)c(-n2c(-c3csc(C)c3C)n[nH]c2=S)c1 | x | x | -1.8 | x | 7 | -1
C=CCNC(=O)c1onc(CSc2ccccc2C)c1C(=O)O | -5 | 11 | 0.11 | x | 7 | 0
Cc1ccc(N2CC(C(=O)N/N=C/c3cccc([N+](=O)[O-])c3)CC2=O)cc1 (stereo not given) | -1 | 3 | -0.28 | x | 17 | -1
Cc1ccc(C(=O)N/C(=C/c2ccc(F)cc2)C(=O)NCc2ccncc2)cc1 | x | x | 0.29 | x | 42 | -1
O=S(=O)(c1ccc(-c2cn3ccccc3n2)cc1)N1CCOCC1 | -16 | 18 | 0.36 | 4 | 63* | -1
CCOC(=O)CCN(Cc1sccc1C)S(=O)(=O)c1ccc(F)cc1 | -14 | 11 | 0.1 | 9 | 12 | -2
CCCOc1ccc2cc(-c3ccccn3)c(=O)oc2c1 | x | x | -0.55 | x | 20 | 2
Cc1ccc(NC(=O)CN(C)C(=O)COc2cccc3cccnc23)cc1 | x | x | 0.11 | x | 4 | -2
Cc1nnc(NC(=O)CC(NC(=O)C(F)(F)F)c2ccccc2)s1 (stereo not given) | x | x | 0.82 | x | 6 | 4
O=C(CN1CCOCC1)Nc1ccccc1Cl | -14 | 13 | 0.12 | 18 | 60* | -1
O/N=C/c1ccc(OCc2ccccc2)c(Br)c1 | x | x | -2.1 | x | 42* | -1
COCCN1C(=O)C(=O)/C(=C(/O)c2cccc(S(=O)(=O)N(C)C)c2)C12C(=O)N(C)c1ccccc12 (stereo not given) | -20 | 23 | 0.85 | x | 9 | -2
COc1ccc(-n2ncc3c(NCCCn4ccnc4)ncnc32)cc1 | x | x | -0.42[9.3 µM] | -8 | 66* | 1
CCc1cc2c(SCC(=O)c3ccc(C)cc3)ncnc2s1 | 2 | 1 | -0.13 | -5 | 41* | 1
O=C(Nc1ccc(Cl)cc1)C1CCCN(S(=O)(=O)c2cnc[nH]2)C1 (stereo not given) | x | x | 0.28 | 11 | 5 | 4.9*
O=C(NC1CCCC1)c1ccc(CS(=O)(=O)c2ccc(Br)cc2)o1 | -1 | 3 | -0.21 | 5 | 18 | -1
Cc1ccc(NC(=O)COC(=O)Cn2nc(C)c([N+](=O)[O-])c2C)c([N+](=O)[O-])c1 | x | x | 0.21 | x | 40* | -2
COCCNC(=O)c1cc2oc3ccccc3c2n1C | 5 | -2 | 0.64 | -8 | 13 | 2
O=[N+]([O-])c1c(Nc2ccccc2)ccc2nonc12 | -2 | 4 | 0.37 | x | 28* | 0
COc1ccc(CC(=O)N2CCN(c3ccccn3)CC2)cc1 | -2 | 7 | 0.01 | 2 | 7 | -5
SMILES | sEH inhibitor | sEH activator | sdo1 growth | MRP reversal | Measles CPE | MRP-1 activ
CC(=O)N/N=C/c1ccc(OCCOc2ccc(Br)cc2)cc1 | x | x | 0.08 | x | 17 | -1
Cc1cc(C)n2nc3nc4c(cc3c2n1)CCCC4 | 6 | -6 | -0.23 | -2 | 8 | -2
Cc1cccc(NC(NC(=O)c2ccccn2)C(Cl)(Cl)Cl)c1 (stereo not given) | x | x | 0.54 | x | 39* | -2
O=S(=O)(Nc1cccnc1Cl)c1ccc2c(c1)OCCO2 | x | x | 0.92 | 3 | 33* | -1
C/C(=N\NC(=O)Cc1cccc2ccccc12)c1ccncc1 | x | x | -0.84 | x | 26 | -1
O=C(NN=C1CCCCCCCCCCC1)c1ccccc1F | x | x | 1.4 | x | 50* | -2
Cc1cccc(C(=O)c2cnc3ccccc3c2-c2ccccc2)c1 | -5 | 8 | -1.2 | x | 17 | 5.0*
O=C(NCc1ccccc1)Nc1cccn(Cc2ccccc2F)c1=O | x | x | -0.86 | x | 18 | -1
CCOc1ccccc1NC(=S)/C(=C(\[O-])c1ccc2c(c1)OCCO2)[n+]1ccc(CC)cc1 | 4 | -3 | -1 | x | 28* | -3
Cc1ccc(S(=O)(=O)NCc2ccco2)cc1C | x | x | 0.45 | -2 | 43* | 1
Cc1ccccc1C(=O)NC(=S)Nc1sc2c(c1C#N)CCC(C)C2 (stereo not given) | 10 | -8 | -0.62 | x | 59* | 3
O=S(=O)(NC1CC1)c1ccc(S(=O)(=O)N2CCc3ccccc32)cc1 | -9 | 5 | -0.21 | -4 | 44* | -3
CN(C)CCCC(=O)c1ccc2c(c1)OCO2 | -3 | 1 | 1 | 11 | 35* | 1
O=C(CNS(=O)(=O)c1ccccc1)NCC(=O)OCc1ccc(C(=O)c2ccccc2)cc1 | x | x | 0.81 | x | 22 | 0
CCOC(=O)c1c(-c2cccs2)csc1NC(=O)CSc1ncn[nH]1 | -4 | 2 | -0.52 | -2 | 12 | 6.0*
Cn1nc(C(F)(F)F)c2cc(NC(=O)OCc3ccc(F)cc3)sc21 | 5 | -4 | -1.5 | 6 | 10 | 2
Cc1ccc(-c2[nH]nc3c2C(c2cccnc2)C(C#N)=C(N)O3)cc1 (stereo not given) | x | x | 0.39[14 µM] | 8 | 31 | -2
CCc1nn(-c2ccccc2)c2c1-c1cc(OC)c(OC)cc1C1(N2)C(=O)Nc2ccccc21 (stereo not given) | -7 | 10 | 0.59 | -24 | 24 | -2
Cn1nnc(NC(=O)COc2ccc(C3CCCCC3)cc2)n1 | 10 | -6 | -0.92 | 13 | 8 | 5.3*
CCN1C(=O)CSc2ccc(C(=O)NCc3ccc(OC)cc3)cc21 | 69 | -68 | 0.91 | 0 | 36* | -4
Brc1ccc(C2Nc3cccc4cccc(c34)N2)s1 | x | x | -0.19 | x | 19 | -3
C=CCOc1ccc(CNc2ccc(NC(=O)CC(C)C)cc2)cc1OC | x | x | 1.5 | x | 2 | 18*
CC(=O)NC(Cc1ccccc1)C(=O)N1CCN(C(=O)c2ccco2)CC1 (stereo not given) | 16 | -15 | 0.5 | -2 | 36* | -1
COc1cc(OC)cc(C(C(=O)NC2CCCCC2)N(C(=O)c2ccno2)c2ccccc2)c1 (stereo not given) | -14 | 18 | 0.68 | 4 | 13 | -3
CC1CC(C)CN(CCCCOc2ccc([N+](=O)[O-])cc2)C1 (stereo not given) | x | x | -0.98 | x | 9 | -2
Cc1cc(S(=O)(=O)N2CCN=C2c2ccccc2)c(Cl)cc1Cl | x | x | -0.55 | x | 5 | -2
CCS(=O)(=O)Nc1ccc(-c2cc(-c3ccccc3)c3cc(C)ccc3n2)cc1 | x | x | 0.06 | x | 32 | -6
